Where a name gives a salt, the structure may show the parent alone. ± gives the standard deviation of the averaged measurements. In all, about 1,300 compounds were measured (“normalised cell viability”: median about 1, lowest 2% from about 0.14 on). The sample as a whole holds a higher share of the lowest values than the screen did.
Tested on: V-C8 (BRCA2-deficient hamster cells)
Assay: normalised cell viability (fraction of plate median); higher = more viable cells (less toxic)
Conditions: 5 µM
How it was run: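 In two screens, library drugs at 5 μM were given for 3 days (screen 1) or 6 days (screen 2) to hamster V-C8 cells without BRCA2 and V-C8 cells with BRCA2 restored, seeded 24 h earlier in 96-well plates. A resazurin assay gave the cell viability readout, expressed as modified robust per cent of sample against the plate median, with triplicate wells averaged.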

Compound | normalised cell viability (treatment time: 3 days) | normalised cell viability (treatment time: 6 days)
COC(=O)Nc1nc2cc(C(=O)c3ccc(F)cc3)ccc2[nH]1 [Flubendazol] | 0.148 ± 0.019 | 0.16 ± 0.0047
Cn1c(=O)c2c(ncn2CCO)n(C)c1=O [Etofylline] | 1.03 ± 0.052 | 0.996 ± 0.039
Cc1nc(=O)c2cc(CN(C)c3ccc(C(=O)N[C@@H](CCC(=O)O)C(=O)O)s3)ccc2[nH]1 [Raltitrexed] | 0.332 ± 0.028 | 0.432 ± 0.075
CC(C)(C)C(=O)OCOC(=O)[C@@H]1N2C(=O)[C@@H](NC(=O)[C@H](N)c3ccccc3)[C@H]2SC1(C)C [Pivampicillin] | 1.02 ± 0.075 | 1.01 ± 0.1
C=C(CC)C(=O)c1ccc(OCC(=O)O)c(Cl)c1Cl [Ethacrynic acid] | 1.08 ± 0.038 | 1.01 ± 0.048
Cc1ncc(C[n+]2csc(CCO)c2C)c(N)n1 [Thiamine hydrochloride] | 1.05 ± 0.029 | 1.05 ± 0.016
O=C(O)c1cc(/N=N/c2ccc(S(=O)(=O)Nc3ccccn3)cc2)ccc1O [Sulfasalazine] | 1.03 ± 0.056 | 0.993 ± 0.046
Cc1oncc1C(=O)Nc1ccc(C(F)(F)F)cc1 [Leflunomide] | 0.904 ± 0.065 | 0.959 ± 0.043
COc1ccc2[nH]cc(CCNC(C)=O)c2c1 [Melatonin] | 1.16 ± 0.068 | 1 ± 0.058
COC(=O)Nc1nc2cc(C(=O)c3ccccc3)ccc2[nH]1 [Mebendazole] | 0.164 ± 0.0056 | 0.13 ± 0.0086
CC/C(=C(\c1ccccc1)c1ccc(OCCN(C)C)cc1)c1ccccc1 [Tamoxifen citrate] | 0.837 ± 0.019 | 0.767 ± 0.035
NS(=O)(=O)Cc1noc2ccccc12 [Zonisamide] | 1.01 ± 0.036 | 1.03 ± 0.065
CCOC(=O)OC(C)OC1=C(C(=O)Nc2ccccn2)N(C)S(=O)(=O)c2ccccc21 (centres undefined) [Ampiroxicam] | 1.03 ± 0.055 | 1.02 ± 0.041
COc1cc2c(cc1OC)C(=O)C(CC1CCN(Cc3ccccc3)CC1)C2 (centres undefined) [Donepezil hydrochloride] | 0.957 ± 0.087 | 0.983 ± 0.011
Cc1cc(-n2c(=O)[nH]c(=O)n(C)c2=O)ccc1Oc1ccc(SC(F)(F)F)cc1 [Toltrazuril] | 1.07 ± 0.044 | 1 ± 0.073
Clc1ccccc1CN1CCc2sccc2C1 [Ticlopidine hydrochloride] | 1.1 ± 0.032 | 1.08 ± 0.064

Compound | normalised cell viability (treatment time: 3 days) | normalised cell viability (treatment time: 6 days)
C#C[C@]1(O)CC[C@H]2[C@@H]3CCC4=CCCC[C@@H]4[C@H]3CC[C@@]21C [Lynestrenol] | 1.1 ± 0.046 | 1.12 ± 0.063
C1CCC(C(CC2CCCCN2)C2CCCCC2)CC1 (centres undefined) [Perhexiline maleate] | 0.126 ± 0.011 | 0.109 ± 0.0083
O=C1NCN(c2ccccc2)C12CCN(CCCC(c1ccc(F)cc1)c1ccc(F)cc1)CC2 [Fluspirilen] | 0.472 ± 0.045 | 0.235 ± 0.12
C=CC1=C(C(=O)O)N2C(=O)[C@@H](NC(=O)/C(=N\O)c3csc(N)n3)[C@H]2SC1 [Cefdinir] | 1.016 ± 0.0043 | 1.01 ± 0.06
Cc1cc2cc3c(C)cc(=O)oc3c(C)c2o1 [Trioxsalen] | 1.04 ± 0.047 | 1.07 ± 0.027
CCCOc1ccc2[nH]c(NC(=O)OC)nc2c1 [Oxibendazol] | 0.185 ± 0.0067 | 0.183 ± 0.0049
CC(=O)N(O)CCCCCNC(=O)CCC(=O)N(O)CCCCCNC(=O)CCC(=O)N(O)CCCCCN [Deferoxamine mesylate] | 0.305 ± 0.021 | 0.198 ± 0.011
O=C1C=CC(=O)c2c1ccc1c2ccc2ccccc21 [Chrysene-1,4-quinone] | 1.02 ± 0.061 | 1.06 ± 0.12
CC[N+](CC)(CC(=O)Nc1c(C)cccc1C)Cc1ccccc1 [Denatonium benzoate] | 1.01 ± 0.031 | 1.07 ± 0.019
CCN(CC)CCOC(=O)C(Cc1cccc2ccccc12)CC1CCCO1 (centres undefined) [Nafronyl oxalate] | 0.1613 ± 0.00033 | 0.14 ± 0.0088
CC(=O)NC[C@H]1CN(c2ccc(N3CCOCC3)c(F)c2)C(=O)O1 [Linezolid] | 1.04 ± 0.039 | 0.972 ± 0.047
CCN(CC)CCOC(=O)C(c1ccccc1)c1ccccc1 [Adiphenine hydrochloride] | 0.976 ± 0.021 | 1.02 ± 0.039
CC(C)(C)NCC(O)COc1cccc2c1CC(O)C(O)C2 (centres undefined) [Nadolol] | 1.02 ± 0.073 | 1.04 ± 0.035
COC(=O)Nc1nc2cc(C(=O)c3cccs3)ccc2[nH]1 [Nocodazole] | 0.147 ± 0.0062 | 0.128 ± 0.004
CC(C)NCC(O)c1ccc(O)c(O)c1 (single isomer, unassigned; (-)) [(-)-Isoproterenol hydrochloride] | 1 ± 0.035 | 0.952 ± 0.015
COC(=O)Nc1nc2cc([S+]([O-])c3ccccc3)ccc2[nH]1 (centres undefined) [Oxfendazol] | 0.712 ± 0.076 | 0.775 ± 0.014

From the supplement of paper PMC6609913
